The source made the active and inactive calls. How the source made its calls: active means hit-call score of the fitted dose curve at least 0.9, where 1 is the maximum; inactive means score below 0.9.
The molecules below were run on X-box binding protein 1 (XBP1), XBP1 (gene 7494) (assay: LTEA_HepaRG_XBP1: Life Technologies and Expression Analysis (LTEA) Assay for X-box binding protein 1 (XBP1) using HepaRG (AID 2283540)). Settings: mRNA level, 48 h; actives raise or lower the signal.
Protocol: LTEA_HepaRG is a cell based, multiplexed-readout assay that uses HepaRG, a human liver cell line, with measurements taken at 48 hours after chemical dosing on a 96-well plate.LTEA_HepaRG_XBP1 is one of 102 assay component(s) measured in the LTEA HepaRG cell culture assay. It is a marker of Diseases associated with XBP1 including Major Affective Disorder 7 and Bipolar Disorder.Data from the assay component LTEA_HepaRG_XBP1 was analyzed into 1 endpoint. This assay endpoint, LTEA_HepaRG_XBP1, was analyzed with bidirectional fitting relative to DMSO as the negative control and baseline of activity. Using a type of inducible reporter, measures of mRNA induction for gain or loss-of-signal activity can be used to understand regulation of transcription factor activity. To generalize the intended target to other relatable targets, this assay endpoint is annotated to the dna binding intended target family, where the subfamily is basic leucine zipper.
A total of 1060 chemcials from the ToxCast library were tested in eight-point concentration-response experiments. Cell culture and cytotoxicity assays were conducted at Thermo Fisher Scientific's Custom Services facility (Madison, WI). A single lot of human HepaRG cells (Thermo Fisher Scientific, Frederick, MD) was used for the cell culture experiments. 96-well format collagen type I coated plates of human HepaRG cells were prepared using established methods. Briefly, cryopreserved HepaRG cells were thawed, plated at a density of approximately 100,000 cells/well in HepaRG Thaw, Plate, and General Purpose media (HPRG770, Thermo Fisher Scientific), and incubated for 48 hours. 0.5% DMSO was selected as vehicle control to balance the requisite need of DMSO in HepaRG cultures to maintain differentiation (for example, baseline metabolism, proportions of hepatocytes vs. cholangiocytes), while enabling further hepatic receptor pathway activation (for example, PXR and CAR) in response to chemical exposure. 48 hours after plating, the culture medium was replaced with HepaRG Serum-Free Incudtion Media. Cells were exposed to each test chemical in duplicate and maintained in CO2 incubators for another 48 hours. Chemical plates were thawed to room temperature and 200x concentrations of treatment groups were prepared. 8-point conentration-reponse curves were made with the highest exposure at 100 uM, followed by half-log dilutions, all in 0.5% DMSO. Each test plate contained variouse controls, induction positive controls (1mM phenobarbital), cytotoxicity positive controls ([…] aflatoxin B1), vehicle controls (0.5% DMSO), and total lysis controls (0.5% DMSO). Cell morphology images were taken using an Essen IncuCyte FLR automated microscope, with six 96-well plates imaged in about 24 minutes. Images were captured and exported and JPEG files. Spent culture media was transfered to black-well plates for the LDH assay, and remaining media was sorted at -80 C for later use. Cells were treated with RLT buffer and frozen until shipped for gene expression analysis. Total RNA was isolated from the cell suspension in 75 uL of Buffer RLT (Qiagen, Germantown, MD 20874) by Quintiles/Expression Analysis (Durham, NC) using a custom isolation procedure. Total RNA from each plate well was transferred to a preamplification plate. Fluidigm's 96.96 Dynamic ArrayTM (Fluidigm, Amsterdam, the Netherlands) technology was used for gene expression analyses by quantitative reverse transcription polymerase chain reaction (qRT-PCR, performed by Quintiles/Expression Analysis, Durham, NC)89. Standard TaqManTM Assays (Applied Biosystems/ThermoFisher Scientific, Foster City, CA) were used to assess the expression of 93 genes selected based on their selectivity and sensitivity to important hepatic receptors known to be modulated by environmental chemicals; importance in human hepatocyte functionality; and hepatotoxicity. […]
In the case of `CCCCCCCCCc1ccc(O)cc1`, the outcome is reported as “inactive”. In the case of `CCC(C)(CC)c1cc(NC(=O)c2c(OC)cccc2OC)on1`, the outcome is reported as “inactive”. With `CCC(C)(c1ccc(O)cc1)c1ccc(O)cc1` the outcome was “inactive”. In the case of `Nn1cnnc1`, the outcome is reported as “inactive”. For `Clc1ccc(Cl)cc1`, the outcome was “inactive”. For `Cc1cccc([N+](=O)[O-])c1`, the outcome was “inactive”. In the case of `CO/C=C(/C(=O)OC)c1ccccc1COc1cccc(C(F)(F)F)n1`, the outcome is reported as “inactive”. In the case of `ClC1=C(Cl)[C@]2(Cl)[C@@H]3[C@H]4C[C@H]([C@@H]5O[C@H]45)[C@@H]3[C@@]1(Cl)C2(Cl)Cl`, the outcome is reported as “inactive”. `CC(c1ccc(O)cc1)(c1ccc(O)cc1)c1ccc(O)cc1` was tested, and the outcome was “inactive”. In the case of `COS(=O)(=O)OC`, the outcome is reported as “inactive”. With `Cc1ccccc1[N+](=O)[O-]` the outcome was “inactive”. In the case of `C1CC2OC2CC1C1CO1` (stereo not given), the outcome is reported as “inactive”. In the case of `CCC(C)c1cc([N+](=O)[O-])cc([N+](=O)[O-])c1O` (stereo not given), the outcome is reported as “inactive”. For `Clc1ccc(C(c2ccccc2Cl)C(Cl)(Cl)Cl)cc1` (stereo not given), the outcome was “inactive”. For `CCSC(=O)N(CC)C1CCCCC1`, the outcome was “inactive”. `O=C(NC(=O)c1cc(F)c(F)cc1Cl)Nc1cc(F)ccc1N1CCC(C(=O)O)CC1` was tested, and the outcome was “inactive”. `Cc1cc(O)ccc1Cl` was tested, and the outcome was “inactive”. With `CCNc1nc(NC(C)C)nc(SC)n1` the outcome was “inactive”. In the case of `Cc1cc2c3c(c1)C(c1ccccc1)=N[C@@H](NC(=O)c1ccncc1)C(=O)N3CC2`, the outcome is reported as “inactive”. `Cc1ccccc1CO[C@@H]1C[C@@]2(C(C)C)CC[C@]1(C)O2` was tested, and the outcome was “inactive”. With `Cc1cc(-c2ccc(N)c(C)c2)ccc1N` the outcome was “inactive”. In the case of `CCCCCCCCOC(=O)c1ccccc1C(=O)OCCCCCCCC`, the outcome is reported as “inactive”. With `CCCN(CCC)N=O` the outcome was “inactive”. In the case of `c1ccc(-c2ccccc2)cc1`, the outcome is reported as “inactive”. `ClC1=C(Cl)[C@]2(Cl)[C@@H]3[C@@H](Cl)[C@H]4O[C@H]4[C@@H]3C1(Cl)C2(Cl)Cl` was tested, and the outcome was “inactive”. `Clc1ccc(C(Cl)(Cl)Cl)cc1` was tested, and the outcome was “inactive”. `NS(=O)(=O)C(F)(F)C(F)(F)C(F)(F)C(F)(F)C(F)(F)C(F)(F)C(F)(F)C(F)(F)F` was tested, and the AC50 was 3.63 µM (active). For `CN(C)CCO`, the outcome was “inactive”. `O=C(NC(=O)c1c(F)cccc1F)Nc1cc(Cl)c(OC(F)(F)C(F)F)c(Cl)c1` was tested, and the outcome was “inactive”. With `ClC1=C(Cl)[C@]2(Cl)[C@@H]3[C@@H]4C[C@@H]([C@H]5O[C@@H]45)[C@@H]3[C@@]1(Cl)C2(Cl)Cl` the AC50 was 0.0249 µM (active). With `Oc1ccc(C(c2ccc(O)cc2)(C(F)(F)F)C(F)(F)F)cc1` the AC50 was 77.7 µM (active). For `C=CC(N)=O`, the outcome was “inactive”. For `N#Cc1ccc(N(CC(N)=O)CC(F)(F)F)cc1C(F)(F)F`, the outcome was “inactive”. With `O=S(=O)(O)C(F)(F)C(F)(F)C(F)(F)C(F)(F)F` the outcome was “inactive”. In the case of `CCOC(=O)C(O)(c1ccc(Cl)cc1)c1ccc(Cl)cc1`, the outcome is reported as “inactive”. In the case of `CC1=C2C[C@H]3[C@@H](CC=C4C[C@@H](O)CC[C@@]43C)[C@@H]2CC[C@]12O[C@@H]1C[C@H](C)CN[C@H]1[C@H]2C`, the AC50 is reported as 25 µM (active). `Cc1ccccc1O` was tested, and the outcome was “inactive”. `Cc1ccc(O)c(C)c1` was tested, and the outcome was “inactive”. `O=C(O)C(F)(F)C(F)(F)C(F)(F)C(F)(F)C(F)(F)C(F)(F)C(F)(F)C(F)(F)F` was tested, and the outcome was “inactive”. `CC(C)C(=O)OCC(C)(C)C(OC(=O)C(C)C)C(C)C` (stereo not given) was tested, and the outcome was “inactive”.

— PubChem BioAssay (EPA / NIEHS)
